# From PubChem BioAssay (NCI)
# Values joined by “and” are separate entries in the source; they are usually repeats but may differ in a detail not shown here. Equal entries are not always repeated. Compounds without any hit were thinned out: in the full panel of roughly 83,000, 20% have a hit.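 Plates (96-well) were seeded with cells, treated with compound at one concentration, and incubated for 48 hours before percent growth was determined.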 Active and inactive are the calls of the source. The calls were made as follows: active = growth percent below 10; inactive = the rest.
# Assays:
# Experiment in all cases: NCI-60 one-dose screen, 48 h (100 = growth as untreated, 0 = no growth, -100 = all killed)
# Conditions in all cases: 10 µM unless noted
# SK-MEL-2 melanoma = test system: SK-MEL-2 melanoma
# EKVX NSCLC = test system: EKVX NSCLC
# SN12C renal = test system: SN12C renal
# UO-31 renal = test system: UO-31 renal
# TK-10 renal = test system: TK-10 renal
# ACHN renal = test system: ACHN renal
# CAKI-1 renal = test system: CAKI-1 renal
# A498 renal = test system: A498 renal
# CCRF-CEM leukemia = test system: CCRF-CEM leukemia
# MOLT-4 leukemia = test system: MOLT-4 leukemia
# SR leukemia = test system: SR leukemia
# RPMI-8226 leukemia = test system: RPMI-8226 leukemia
# OVCAR-8 ovarian = test system: OVCAR-8 ovarian
# OVCAR-5 ovarian = test system: OVCAR-5 ovarian
# SK-OV-3 ovarian = test system: SK-OV-3 ovarian
# IGROV1 ovarian = test system: IGROV1 ovarian
# OVCAR-3 ovarian = test system: OVCAR-3 ovarian
# HS 578T breast = test system: HS 578T breast
# OVCAR-4 ovarian = test system: OVCAR-4 ovarian
# HL-60(TB) leukemia = test system: HL-60(TB) leukemia
SMILES,growth (SK-MEL-2 melanoma),growth (EKVX NSCLC),growth (SN12C renal),growth (UO-31 renal),growth (TK-10 renal),growth (ACHN renal),growth (CAKI-1 renal),growth (A498 renal),growth (CCRF-CEM leukemia),growth (MOLT-4 leukemia),growth (SR leukemia),growth (RPMI-8226 leukemia),growth (OVCAR-8 ovarian),growth (OVCAR-5 ovarian),growth (SK-OV-3 ovarian),growth (IGROV1 ovarian),growth (OVCAR-3 ovarian),growth (HS 578T breast),growth (OVCAR-4 ovarian),growth (HL-60(TB) leukemia)
CC/C(=C(\c1ccc(OCCN2CCOCC2)cc1)c1ccc(OC(=O)Cc2ccccc2)cc1)c1ccc(Cl)cc1,101% (inactive),109% (inactive),98.6% (inactive),87.9% (inactive),93% (inactive),117% (inactive),91.9% (inactive),104% (inactive),98.1% (inactive),96.7% (inactive),95.6% (inactive),98.8% (inactive),107% (inactive),104% (inactive),111% (inactive),106% (inactive),102% (inactive),96.6% (inactive),,
C[C@]12CCc3sc(Nc4ccc(F)cc4)nc3C1=CC[C@@H]1[C@@H]2CC[C@]2(C)C(=O)CC[C@@H]12,76.8% (inactive),78.3% (inactive),73.8% (inactive),59.8% (inactive),94.4% (inactive),77.9% (inactive),68% (inactive),75.7% (inactive),14% (inactive),15.8% (inactive),,2.21% (active),68.4% (inactive),100% (inactive),90% (inactive),75.2% (inactive),24.1% (inactive),,76.8% (inactive),
CCCn1cc2c3c(cccc31)[C@H]1C[C@@H](C)CN(C)[C@@H]1C2,134% (inactive),94.9% (inactive),81.6% (inactive),36.1% (inactive),96.8% (inactive),94.6% (inactive),83.8% (inactive),71.3% (inactive),86.9% (inactive),77.6% (inactive),71.4% (inactive),48.4% (inactive),89.1% (inactive),84.4% (inactive),87.9% (inactive),35.1% (inactive),84.4% (inactive),83.6% (inactive),,
O=C(O)c1ccc(=O)[nH]c1,85.4% (inactive) and 102% (inactive),111% (inactive) and 98.7% (inactive),88.4% (inactive) and 95.5% (inactive),92.2% (inactive) and 88% (inactive),94.8% (inactive) and 97.5% (inactive),100% (inactive) and 106% (inactive),98.3% (inactive),63.4% (inactive) and 107% (inactive),106% (inactive) and 95.4% (inactive),,87.7% (inactive) and 105% (inactive),103% (inactive) and 96.5% (inactive),101% (inactive) and 103% (inactive),90.3% (inactive) and 106% (inactive),98.9% (inactive) and 93% (inactive),109% (inactive),113% (inactive) and 108% (inactive),,111% (inactive) and 106% (inactive),
Cc1ccccc1-n1c(/C=C\c2ccccn2)nc2ccccc2c1=O,79.4% (inactive),82.8% (inactive),77.7% (inactive),54.7% (inactive),49% (inactive),,31.2% (inactive),62.1% (inactive),29.9% (inactive),32.7% (inactive),-5.07% (active),2.88% (active),71% (inactive),106% (inactive),86.6% (inactive),67.1% (inactive),50.3% (inactive),44.2% (inactive),67.6% (inactive),19.9% (inactive)
CC1=C(C)C(=O)O[C@@H]([C@](C)(O)[C@]2(O)CC[C@@]3(O)[C@@H]4C[C@H]5O[C@]56CC=CC(=O)[C@]6(C)[C@H]4CC[C@]23C)C1,-24.6% (active),,3.65% (active),-24.3% (active),-48% (active),-72.4% (active),-49% (active),-59.9% (active),-8.66% (active),-12.7% (active),-23.5% (active),-19.2% (active),-7.94% (active),21.7% (inactive),-19% (active),-36.7% (active),-59.6% (active),,7.99% (active),-36.9% (active)
[N-]=[N+]=CC(=O)CCC(=O)C=[N+]=[N-],113% (inactive),105% (inactive),,71.3% (inactive),114% (inactive),95% (inactive),97.4% (inactive),110% (inactive),,87% (inactive),,119% (inactive),98.9% (inactive),107% (inactive),109% (inactive),49.2% (inactive),103% (inactive),95.3% (inactive),108% (inactive),76.4% (inactive)
CCCC(C)SP(=S)(SC(C)CCC)SC(C)CCC (configuration not stated),107% (inactive),96.7% (inactive),,93% (inactive),104% (inactive),113% (inactive),104% (inactive),113% (inactive),103% (inactive),,110% (inactive),105% (inactive),107% (inactive),112% (inactive),108% (inactive),,98.5% (inactive),108% (inactive),110% (inactive),106% (inactive)
Cc1cc2c(cc1-c1ccnc(/C=C/C(=O)O)c1)C(C)(C)CCC2(C)C,93.9% (inactive),86.1% (inactive),,62.1% (inactive),115% (inactive),81.6% (inactive),91.8% (inactive),73.7% (inactive),95.7% (inactive),91.9% (inactive),,41.4% (inactive),79% (inactive),100% (inactive),98.1% (inactive),,82.8% (inactive),59.6% (inactive),,59.2% (inactive)
O=C(O)CNCP(=O)(O)O,98.5% (inactive),106% (inactive),,72.8% (inactive),108% (inactive),123% (inactive),100% (inactive),117% (inactive),90.9% (inactive),92.4% (inactive),95.3% (inactive),99.1% (inactive),104% (inactive),120% (inactive),113% (inactive),106% (inactive),119% (inactive),121% (inactive),111% (inactive),
Clc1ccc(COC(Cn2ccnc2)c2ccc(Cl)cc2Cl)c(Cl)c1 (configuration not stated),69.7% (inactive) and 87% (inactive),,53.6% (inactive) and 73.9% (inactive),25.8% (inactive) and 35.5% (inactive),62.1% (inactive) and 73.5% (inactive),53.8% (inactive) and 72.4% (inactive),29.6% (inactive) and 53.7% (inactive),46.1% (inactive),51% (inactive) and 53.5% (inactive),41.5% (inactive) and 45.3% (inactive),65% (inactive),41.2% (inactive) and 54.6% (inactive),38.4% (inactive),64.5% (inactive) and -11.4% (active),79.7% (inactive) and 91% (inactive),38.3% (inactive) and 22.3% (inactive),48.9% (inactive) and 64.2% (inactive),,49% (inactive) and 63.2% (inactive),-0.421% (active) and 18.6% (inactive)
C=CC1CN2CCC1CC2C(O)c1ccnc2ccccc12 (configuration not stated),-4.22% (active),145% (inactive),,67% (inactive),142% (inactive),109% (inactive),144% (inactive),125% (inactive),304% (inactive),258% (inactive),344% (inactive),213% (inactive),127% (inactive),116% (inactive),133% (inactive),,,117% (inactive),,225% (inactive)
C#Cc1cccc(Nc2nc(Cl)nc3cc(NC(=O)CF)ccc23)c1,66% (inactive),,91.9% (inactive),74% (inactive),85.7% (inactive),92.5% (inactive),55.8% (inactive),87.4% (inactive),93.4% (inactive),80% (inactive),22.1% (inactive),103% (inactive),88.2% (inactive),78.7% (inactive),81.5% (inactive),75.4% (inactive),53.5% (inactive),84.3% (inactive),108% (inactive),90.3% (inactive)
CC1=CC(=O)CCC12CCOC2=O (configuration not stated),125% (inactive),91.4% (inactive),,,92% (inactive),101% (inactive),91.3% (inactive),91.7% (inactive),82.4% (inactive),,,88.3% (inactive),100% (inactive),96.7% (inactive),101% (inactive),108% (inactive),106% (inactive),88.4% (inactive),93.8% (inactive),86.5% (inactive)
CC1=CC(=Nc2ccc(N(CCCl)CCCl)cc2)C=C(C)C1=O,-8.46% (active),,20.4% (inactive),-13.7% (active),9.98% (active),-1.94% (active),-44.9% (active),69.8% (inactive),-6.58% (active),-21.2% (active),-2.28% (active),9.64% (active),18.7% (inactive),35% (inactive),49.9% (inactive),21% (inactive),-62.5% (active),,-35.7% (active),-7.43% (active)
CC(=O)C(N)Cc1ccccc1 (configuration not stated),107% (inactive),100% (inactive),,96.3% (inactive),,99.7% (inactive),96.2% (inactive),,84.4% (inactive),101% (inactive),93.7% (inactive),79.6% (inactive),91.8% (inactive),105% (inactive),83.1% (inactive),107% (inactive),114% (inactive),,99.1% (inactive),
